Compound activity: PubChem, National Center for Advancing Translational Sciences (NCATS)
Hits are enriched below; roughly 2.4% of the tested compounds scored in any of these assays.
PTHR1 agonist: PTHR1 (human) receptor agonism. HEK293 GP2 PTHR1 cells, GloSensor cAMP luminescence, 1 h. hit rate 0.075% among 410,000. Q03431. Potency, µM (doses to about 115 µM), for inactives: at the highest dose activation, usual class: activators; also: potency is read from the fitted curve at half-maximal effect; nearly all actives have a fitted effect of over 55% in size
Target sequence (Q03431 whole entry, looked up): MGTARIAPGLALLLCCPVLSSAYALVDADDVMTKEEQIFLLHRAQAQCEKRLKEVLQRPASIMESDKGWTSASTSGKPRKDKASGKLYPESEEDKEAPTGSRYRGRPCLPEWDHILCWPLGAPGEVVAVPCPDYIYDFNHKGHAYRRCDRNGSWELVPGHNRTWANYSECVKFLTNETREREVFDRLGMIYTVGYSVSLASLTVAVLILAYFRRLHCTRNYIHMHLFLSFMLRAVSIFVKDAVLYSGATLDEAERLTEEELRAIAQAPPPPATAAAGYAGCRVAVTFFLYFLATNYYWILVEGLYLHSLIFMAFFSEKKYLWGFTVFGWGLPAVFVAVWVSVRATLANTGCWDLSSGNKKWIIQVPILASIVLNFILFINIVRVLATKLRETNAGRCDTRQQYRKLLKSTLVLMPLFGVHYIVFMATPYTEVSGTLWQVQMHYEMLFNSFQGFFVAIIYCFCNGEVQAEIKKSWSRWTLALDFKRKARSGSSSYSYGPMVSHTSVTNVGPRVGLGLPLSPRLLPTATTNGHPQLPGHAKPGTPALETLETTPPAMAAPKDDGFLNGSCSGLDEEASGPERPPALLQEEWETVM
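HEK-293-derived GP2 cells expressing PTHR1 and a GloSensor cAMP reporter, 3,000/well, plated overnight, given luciferin plus IBMX (each 0.5 mM as added) for 1 h at 37 °C, then compound for 1 h at 37 °C. Luminescence was read after 15 min at room temperature.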
TRHR ag: TRH receptor (human) agonism | P34981 | TRHR cells, calcium flux fluo-8, FDSS agonist mode | activation, % at 2 µM | hit rate 0.18% among 360,000; in the data active = activation above about 30%; also: 0% is about no effect
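Read-out: compound-evoked intracellular calcium rise in TRHR cells, fluo-8 dye, kinetic FDSS fluorescence at 1 s/cycle following a 10-cycle baseline. Cells cultured overnight before dye loading (30 min–1.5 h, RT).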
TRHR enhancer: allosterically enhances the human TRH receptor; P34981; TRHR cells, fluo-8 calcium fluorescence, EC20 TRH enhancement; enhancement, % at 2 µM; hit rate 0.66% among 360,000; AID 493056; in the data active = enhancement above about 30%; also: 0% is about no effect
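TRHR-expressing cells loaded with fluo-8 calcium dye were read kinetically (ex 480/em 530) during compound addition, then stimulated with an EC20 of TRH (10 nM final). Enhancement of the Gq-mediated intracellular calcium response was scored.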
GLP1R ag: activates the human GLP-1 receptor; HEK293 GLP-1R CRE-luciferase, luminescence, 4-6 h; cells express a hypersensitive GLP-1R form; Potency, µM (series often up to 45.6 µM), without a hit: at the highest dose activation, most hits filed as activators; hit rate 0.007% among 380,000; AID 624172; also: potency is read from the fitted curve at half-maximal effect; % of control where 0% means no effect
GLP1R inv ag: GLP-1 receptor (human) inverse agonism; AID 624417; P43220; HEK293 GLP-1R CRE-luciferase, luminescence, 24 h; GLP-1R form is constitutively active; hit rate 1.6% among 410,000; Potency, µM (top dose mostly 38.3 µM), inactives show at the top dose activity change, negative = inhibition, usual class: inhibitors; also: potency is read from the fitted curve at half-maximal effect; % is scaled to controls: 0 for no effect and ±100 for the full control effect; nearly all actives have a fitted effect of over 55% in size
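Readout was luciferase luminescence, measured 12 min after detection reagent at room temperature. Beforehand, GLP-1R reporter HEK293 cells had sat 12 h, then received compounds for 24 hr at 37 deg C.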
GLP1R cytotox: cytotoxicity in counter-screen for GLP-1R inverse agonists; HEK293 cAMP-luciferase reporter cells, luminescence, 24 h; AID 624418; Potency, µM (highest dose often 38.3 µM), for the others: at the top dose activity change, negative = inhibition, most hits filed as inhibitors; hit rate 0.13% among 410,000;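 also: loss of luciferase light is scored as toxicity; potency is read from the fitted curve at half-maximal effect; % is scaled to controls: 0 for no effect and ±100 for the full control effect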
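Luminescence readout: signal drop marks cytotoxicity. Plated cells grew 12 h at 37 °C, 5% CO2, received 23 nL compound for 24 h, then got luciferase reagent, read after 12 min at RT.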
* = called active by the depositor; i = inactive; ? = inconclusive; . = no result shown. Unless noted, calls follow the shape of the dose curve; as a rule, active = well fitted curve in the direction sought with a large enough effect; inconclusive = small, poorly fitted or top-dose-only effect, or another doubt; inactive = no such curve, though single readings can be large; an effect the other way counts as inactive or inconclusive.

SMILES | PTHR1 agonist | TRHR ag | TRHR enhancer | GLP1R ag | GLP1R inv ag | GLP1R cytotox
O=c1[nH]c(=O)c2nc(-c3ccc(Cl)cc3)cnc2[nH]1 | 14µM* | -1 | -2 | 6% | 8% | i
Cc1ccc2ccc(C(Nc3ccccc3)c3ccccc3)c(O)c2n1 (stereo not given) | -75% | . | . | . | 6.3µM* | 6%
CCCNC(=O)C1CCC(Cn2c(=O)c3sccc3n(Cc3cccc(OC)c3)c2=O)CC1 (stereo not given) | -4% | 0 | 53* | . | 1% | -1%
O=C(Nc1ccccc1)Nc1ccc(-n2ccc(C(F)(F)F)n2)cc1 | -2% | 2 | -5 | 10% | 7.1µM* | -22%
Cc1cc(Cl)cc(Br)c1OCCCNCC(C)O (stereo not given) | i | 0 | 1 | 15% | 4µM* | -23%
CCOc1ccc(CN2CCN(Cc3ccc4c(c3)c3ccccc3n4CC)CC2)cc1 | 9% | 0 | 5 | . | 6.3µM* | -21%
CC(C(=O)N1CCCC1)N1CCN(S(=O)(=O)c2ccc(OC(F)(F)F)cc2)CC1 (stereo not given) | i | 0 | -6 | 0% | -14% | 0%
CCN(CC)S(=O)(=O)c1ccc(N/N=C(\C)c2ccc(OC)cc2O)nc1 | -9% | 0 | -5 | 0% | 2.5µM* | ?
Clc1ccc(OCCN2CCCCC2)cc1Cl | -11% | 1 | -2 | 8% | -27% | -6%
O=C1Nc2ccccc2/C1=N\N=C\c1ccc(O)c(O)c1 | -32% | -1 | 5 | 15% | 25% | 11µM*
COc1cccc(F)c1C(C[N+](=O)[O-])c1c(N)n(C)c(=O)n(C)c1=O (stereo not given) | -12% | 2 | 3 | -6% | 3.2µM* | ?
O=S(=O)(O)c1cccc2c(N=Nc3ccc(O)c4ncccc34)cccc12 | i | -1 | -5 | -1% | -22% | 11µM*
CCCCN1CC(COCc2ccccc2)Oc2cccc(Oc3cc(C)c(C)c(C)c3)c2S1(=O)=O (stereo not given) | -39% | . | . | -2% | 2.8µM* | -22%
Cc1ccccc1-c1cc(C(=O)N2CCCC2)c2ccccc2n1 | i | 0 | 31* | -5% | 7% | -6%
CC(NS(=O)(=O)c1ccccc1)C1CC2CCC1C2 (stereo not given) | -18% | . | . | 4% | ? | 2%
c1ccc2c(c1)ccc1ccccc12 | -17% | . | . | 0% | 10% | 17%
CC(C)Oc1cc(F)ccc1-c1cc(C(=O)Nc2ccc(C(C)C)cc2)[nH]n1 | i | . | . | 4% | ? | -3%
Cc1cc(C(=O)N/N=C/c2ccc([N+](=O)[O-])cc2)c(C)o1 | -20% | -1 | 18 | 15% | 6% | -3%
OC(COc1ccccc1)CN1CCN(C(c2ccccc2)c2ccccc2)CC1 (stereo not given) | ? | -1 | 8 | 0% | ? | -15%
CC1=C(C(=O)OC2CCCC2)C(c2coc3ccc(C)cc3c2=O)C2=C(CCCC2=O)N1 (stereo not given) | -8% | 0 | -8 | 1% | -5% | -2%
Cc1ccc(NC(=S)N=Nc2c(O)[nH]c3ccccc23)cc1 | -4% | 1 | -11 | 11% | ? | 4µM*
O=C(c1cccc(NS(=O)(=O)c2ccccc2)c1)N1CCCC1 | i | 0 | -2 | -2% | 5% | 10%
CCC(C)NC(=O)C1CCN(S(=O)(=O)c2cccc3nonc23)CC1 (stereo not given) | i | 0 | 31* | 1% | 0% | -2%
